This is an account of results in PubChem BioAssay (NCATS).

The nature of the assay: P-glycoprotein substrates identified in KB-8-5-11 adenocarcinoma cell line, qHTS therapeutic library screen (AID 1346987). Further: nearly all actives have a fitted effect of over 65% in size. On activity change, negative = cytotoxicity: series mostly up to about 44 µM. Summed up:
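Luminescence from CellTiter-Glo, read 5 min after addition, quantified survival of KB-8-5-11 (P-gp-overexpressing) cells exposed to compounds for 72 h. AC50 was derived from concentration-response curves.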
Background: In qHTS, concentration-response curves come from the screen itself.

Records with an inconclusive call do not appear. Where a call stands in place of a potency, no number is given. Values without a mark were called inactive. Activity calls are given as the source filed them. The call rests on the fitted dose curve; in most records, active means well fitted inhibition curve with a large enough effect; inconclusive means small, poorly fitted or top-dose-only effect; inactive means flat fitted curve, though single readings scatter.

Take `CC(C)c1ccc2c(c1)C(O)CC1C(C)(CO)CCCC21C` (stereo unspecified): the Potency result is “inactive”.

For the compound `CC(=O)OC[C@]12[C@H](OC(C)=O)[C@H](OC(=O)c3ccccc3)[C@@H]3[C@@H](OC(C)=O)[C@]1(OC3(C)C)[C@H](C)C[C@H](OC(=O)c1ccccc1)[C@@H]2OC(=O)c1ccccc1`, the Potency result is “inactive”.

Consider `CC(C)(C)NS(=O)(=O)c1ccc(-c2ccc3[nH]nc(N)c3c2)cc1`, for which the Potency result was “inactive”.

As for `Cc1cc(-n2c(=O)[nH]c(=O)n(C)c2=O)ccc1Oc1ccc(SC(F)(F)F)cc1`, the Potency entry was “inactive”.

Take `COC1OC(OC)C(O)(CCC2(C)C(C)CCC3(C)C2CC(O)C(O)C32CO2)C1O` (stereo unspecified): the Potency entry is “inactive”.

As to `CC(C)c1ccc2c(c1)C(=O)CC1C(C)(C(=O)O)CCCC21C` (stereo unspecified), the Potency result was “inactive”.

`Cc1cc(-c2nncc3c(C(C)(C)C)c(OCc4ncnn4C)nn23)no1`: the Potency result is “inactive”.

Turning to `C/C=C(\C)C(=O)OC[C@H]1O[C@@H](O[C@H]2[C@@H](O[C@H]3O[C@H](COC(=O)/C(C)=C/C)[C@@H](O)[C@H](O)[C@H]3O[C@@H]3O[C@H](COC(=O)/C(C)=C/C)[C@@H](O)[C@H](OC(=O)/C(C)=C/C)[C@H]3O)O[C@H](COC(=O)/C(C)=C/C)[C@@H](O)[C@@H]2O)[C@H](O)[C@@H](O)[C@@H]1O`, the activity change, negative = cytotoxicity was 0.351% [at 9.29 µM].

Turning to `C[C@H]1CCN2C[C@]34C[C@@]5(C(=O)Nc6c5ccc5c6OC=CC(C)(C)O5)C(C)(C)C3C[C@]12C(=O)N4C` (stereo partly specified), the Potency result was “inactive”.

As for `Nc1ccc(-n2nc(C(F)(F)F)cc2C(F)(F)F)cc1`, the Potency entry is “inactive”.

For `O=C(Nc1ccc(N2CCC(C(=O)N3CCOCC3)CC2)cc1)c1cnc(Oc2ccccc2)nc1`, the Potency result was “inactive”.
